Here are results for seven compounds from PubChem BioAssay (NCATS).

Structures are written as SMILES. Unmarked numbers belong to inactive results. Inconclusive results are not listed. Calls of active or inactive are those of the source. Unless noted, calls follow the shape of the dose curve; as a rule, active = well fitted curve in the direction sought with a large enough effect; inconclusive = small, poorly fitted or top-dose-only effect, or another doubt; inactive = no such curve, though single readings can be large; an effect the other way counts as inactive or inconclusive.

The target of test [1] is Lysosomal acid glucosylceramidase (Homo sapiens) (UniProt P04062). Briefly: Glucocerebrosidase-p2 (AID 348; in the data active = potency below about 10 µM; also: potency is read from the fitted curve at half-maximal effect). As to conditions: purified GBA, blue fluorogenic substrate, 40 min. In a few lines:
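Compounds titrated from 0.6 nM upwards against 0.2 nM enzyme in pH 5.9 citric acid/KH2PO4, taurocholate, tween-20; blue fluorogenic substrate 80 uM, 40 min room temperature, stopped and read Ex 365/Em 440 for AC50.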

A short description of test [2]: AP1 Signaling Pathway (AID 357; active = well fitted curve in either direction with a large enough effect, not every such curve was filed as active; also: % is scaled to controls: 0 for no effect and ±100 for the full control effect). Conditions: ME-180 AP-1-bla reporter, EGF-induced, beta-lactamase ratio, 5 h; at 7.69 µM (top of the series) unless noted. In a few lines: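 Read-out was the 460nm/530nm emission ratio (excitation 405nm) after CCF4 loading for 2.5 hours at room temperature. Cells carried an AP-1-driven beta-lactamase reporter, were stimulated with EC50 EGF plus compound for 5 hours, and AC50 values came from titrations.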

Test [3] has as its target Cytochrome P450 1A2 (Homo sapiens) (UniProt P05177). Briefly: p450-cyp1a2 (AID 410; calls by dose curve; also: potency is read from the fitted curve at half-maximal effect;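 as to activity change, negative = inhibition: -100% = full effect of reference inhibitor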). Conditions: recombinant CYP1A2, luciferin-ME demethylation, luminescence; series mostly up to 57 µM. In a few lines: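 Inhibition was calculated relative to 57 uM furafylline (full inhibition). The reaction used human CYP1A2 at 20nM with Luciferin-ME at its Km, 100uM, driven by an NADPH-regenerating system for 60 min at room temperature.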

Test [4] in a line: NFAT Signaling Pathway (AID 444; active = well fitted curve in either direction with a large enough effect, not every such curve was filed as active;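 also: carbachol stimulus at about its EC50 of 1 µM final; % is scaled to controls: 0 for no effect and ±100 for the full control effect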). As to conditions: Jurkat NFAT-bla M1, carbachol, beta-lactamase ratio, 5 h; at 7.69 µM (top of the series) unless noted. The essentials: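 Jurkat cells carrying an NFAT-driven β-lactamase reporter and co-transfected muscarinic M1 receptor were treated with compound plus carbachol (1 uM final, an EC50 level) for 5 h at 37 °C. CCF4 loading followed for 1 h at RT; 460/530 nm ratio gave %activity.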

A short description of test [5]: Stat Signaling Pathway (AID 446; active = well fitted curve in either direction with a large enough effect, not every such curve was filed as active;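 also: ME-180 cervical cancer cells given 40 pM IL-6 alongside compound; SIE-controlled beta-lactamase reporter measured as 460/530 nm FRET emission ratio; % is scaled to controls: 0 for no effect and ±100 for the full control effect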). As to conditions: ME-180 (cervical carcinoma) SIE beta-lactamase reporter, IL-6 stimulated, 5 h; at 7.69 µM (top of the series) unless noted. The essentials:
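ME-180 cells carrying a SIE-driven beta-lactamase reporter are stimulated with 40 pM IL-6 for 5 h at 37C in the presence of compound. The 460/530 nm FRET substrate ratio is read after 2.5 h at RT. Data are normalised to 300 pM IL-6 and to 125 nM JAK inhibitor controls.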

Test [6] concerns the target Glucocorticoid receptor (Homo sapiens) (UniProt P04150). Briefly: GR-GFP Redistribution (AID 450;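 active = compounds whose dose series gives a full or clear partial fitted curve of increased nuclear translocation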; also: potency is read from the fitted curve at half-maximal effect). As to conditions: U2OS GR-GFP nuclear translocation, laser cytometry, 2 h.
For test [7] the target is unchanged. Briefly: GR-EFC Redistribution (AID 451; calls by dose curve; also: potency is read from the fitted curve at half-maximal effect). Conditions: CHO-K1 GR-EFC translocation, beta-gal luminescence, 2 h. In a few lines: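 CHO-K1 cells stably expressing nuclear-localized β-gal enzyme acceptor and GR fused C-terminally to the enzyme donor fragment; ligand-driven nuclear translocation restores β-gal by complementation. Compounds titrated up to 46 uM final, 2 h at 37 °C; luminescence read.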

Test [8] deals with Mitogen-activated protein kinase 10 (Mus musculus) (UniProt Q61831). Put plainly: JNK3 AlphaScreen Assay (AID 530; active = well fitted curve in either direction with a large enough effect, not every such curve was filed as active;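 also: kinase came from lysate of stimulated human HepG2 cells; signal reports phosphorylation of biotinylated GST-cJun 1-79 at Ser73 with 10 µM ATP; % is scaled to controls: 0 for no effect and ±100 for the full control effect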). Conditions: JNK3 lysate, c-Jun phosphorylation; series mostly up to 57.1 µM. The essentials:
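JNK3 came from HepG2 lysates pre-activated with IL-1beta and TNF-alpha and phosphorylated biotinylated GST-cJun (1-79) at 10 uM ATP, pH 7.6, room temperature. Compounds were titrated. AlphaScreen signal used anti-phospho-cJun (Ser73) antibody.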

Test [9] has as its target 3',5'-cyclic-AMP phosphodiesterase 4B (Homo sapiens) (UniProt Q07343). Briefly: qHTS Assay for Inhibitors of PDE-IV (AID 607; active = well fitted activation curve with a large enough effect in the main read-out, with a control signal flat, not every such curve was filed as active; also: % of control where 0% means no effect). Conditions: HEK293 ACTOne CNG channel cells, membrane potential fluorescence; series mostly up to 22.9 µM. In a few lines:
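HEK293 ACTOne cells with CNG channel (1000/well), endogenous PDE4; membrane potential dye, compounds up to 22.9 uM final. Fluorescence Ex 535/Em 590; RO 20-1724 (100 uM final) as reference.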

Test [10] addresses Cytochrome P450 2C9 (Homo sapiens) (UniProt P11712). Briefly: qHTS Assay for Inhibitors and Substrates of Cytochrome P450 2C9 (AID 883). Also: nearly all actives have a fitted effect of over 60% in size. Also: potency is read from the fitted curve at half-maximal effect. As to conditions: recombinant CYP2C9, luciferin-H luminescence, 60 min; series mostly up to 57.1 µM. In a few lines: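 Human CYP2C9 (10nM) hydroxylated Luciferin-H (100uM, at its KM) to luciferin in 25mM KPO4. Compound was preincubated 10 min at 37C, then NADPH regeneration started a 60 min reaction at 37C. Luminescence was read after detection reagent, normalized to 57uM sulphaphenazole.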

Test [11] deals with Dual specificity protein kinase CLK4 (Homo sapiens) (UniProt Q9HAZ1). Put plainly: qHTS Assay for Inhibitors of CDC-like Kinase 4 (Kinase-Glo Assay) (AID 1770). Also: nearly all actives have a fitted effect of over 65% in size. Also: potency is read from the fitted curve at half-maximal effect. As to conditions: recombinant Clk4, Kinase-Glo ATP depletion luminescence; series mostly up to 66.7 µM. In a few lines: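 Recombinant human Clk4 (25 nM) phosphorylated RS repeat peptide (100 uM) with 1 uM ATP in Tris pH 7.5/MgCl2/EGTA/DTT/Triton buffer for 4.5 h at room temperature. Residual ATP was quantified by Kinase-Glo luciferase luminescence.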
Sequence of Dual specificity protein kinase CLK4 (Homo sapiens) (Q9HAZ1 whole entry, looked up): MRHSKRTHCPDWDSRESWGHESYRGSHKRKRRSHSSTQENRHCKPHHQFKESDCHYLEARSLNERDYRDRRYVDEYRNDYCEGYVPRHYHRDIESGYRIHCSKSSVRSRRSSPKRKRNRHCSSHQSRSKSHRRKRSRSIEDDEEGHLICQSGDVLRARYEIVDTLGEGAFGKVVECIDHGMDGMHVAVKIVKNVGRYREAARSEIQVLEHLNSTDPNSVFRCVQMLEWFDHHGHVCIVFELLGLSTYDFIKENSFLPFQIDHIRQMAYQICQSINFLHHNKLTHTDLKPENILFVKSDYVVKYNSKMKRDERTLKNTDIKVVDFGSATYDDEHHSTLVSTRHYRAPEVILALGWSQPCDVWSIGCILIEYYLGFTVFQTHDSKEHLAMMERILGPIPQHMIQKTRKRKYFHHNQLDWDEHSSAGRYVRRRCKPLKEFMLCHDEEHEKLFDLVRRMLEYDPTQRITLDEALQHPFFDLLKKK
On the technique in general: In qHTS, concentration-response curves come from the screen itself.

For test [12] the target is unchanged. Briefly: qHTS Assay for Inhibitors of CDC-like Kinase 4 (ADP-Glo Assay) (AID 1771). Also: nearly all actives have a fitted effect of over 70% in size. Also: potency is read from the fitted curve at half-maximal effect. Conditions: recombinant CLK4, ADP-Glo luminescence; series mostly up to 80 µM. The essentials:
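Kinase reaction: Clk4 at 25 nM, RS repeat peptide substrate at 100 uM, ATP at 1 uM, 1 hr, room temperature. Product ADP detected as luciferase signal via ADP-Glo.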

Test [13] shares this target. Put plainly: qHTS Assay for Inhibitors of CDC-like Kinase 4 (ADP-FP Assay) (AID 1795). Also: nearly all actives have a fitted effect of over 60% in size. Also: potency is read from the fitted curve at half-maximal effect. As to conditions: Transcreener ADP fluorescence polarization; series mostly up to 50 µM. The essentials: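 Recombinant human Clk4 (6.25 nM) phosphorylated RS repeat peptide (100 uM) with 1 uM ATP in Tris pH 7.5/MgCl2/EGTA/DTT/Triton buffer for one hour. ADP was quantified by Transcreener competitive fluorescence polarization against an ADP calibration curve.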

Test [14] concerns the target Ubiquitin carboxyl-terminal hydrolase 1 (Homo sapiens) (UniProt O94782). Briefly: Inhibitors of USP1/UAF1: Pilot qHTS (AID 504865).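 Also: rhodamine fluorescence freed from ubiquitin-rhodamine substrate followed over time; top concentration of the series differs between compounds; % is scaled to controls: 0 for no effect and ±100 for the full control effect; nearly all actives have a fitted effect of over 35% in size.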 Conditions: purified USP1/UAF1, Ub-rhodamine cleavage fluorescence; series mostly up to 54.9 µM. The essentials: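 USP1/UAF1 complex (1nM) preincubated with compound 15 min at room temperature, then Ub-Rho substrate (150nM final) added. Fluorescence read kinetically at 480/540 nm, 6 reads every 60 seconds. Buffer: 50mM HEPES pH 7.8, 0.5mM EDTA, 0.1 mg/ml BSA, 1mM TCEP, 0.01% Tween-20.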

The nature of test [15]: Primary qHTS for small molecule stabilizers of the endoplasmic reticulum resident proteome: Secreted ER Calcium Modulated Protein (SERCaMP) assay (AID 1508630). Also: % is scaled to controls: 0 for no effect and ±100 for the full control effect. As to conditions: SH-SY5Y GLuc-SERCaMP (Gaussia luciferase released on ER calcium loss) secretion, thapsigargin, luminescence; series mostly up to 38.4 µM. In a few lines:
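GLuc-SERCaMP-expressing SH-SY5Y cells, pretreated 16 h with compound, are challenged with thapsigargin to empty ER calcium stores; after 4 h, coelenterazine is added directly to the medium and luminescence is imaged.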

In test [16] the target is Cytochrome P450 3A4 (Homo sapiens) (UniProt P08684). Put plainly: qHTS Assay for Inhibitors and Substrates of Cytochrome P450 3A4 (AID 884). Also: nearly all actives have a fitted effect of over 50% in size. Also: potency is read from the fitted curve at half-maximal effect. As to conditions: recombinant CYP3A4, Luciferin-PPXE luminescence; series mostly up to 57.1 µM. The essentials:
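20 nM human CYP3A4 with 25 uM Luciferin-PPXE (at KM) in 200 mM KPO4, preincubated 10 min with compound; NADPH regeneration started a 60 min RT reaction. Luciferin detected by luminescence, normalized to 57 uM ketoconazole as full inhibition.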

Test [17] shares this target. Put plainly: qHTS Assay for Activators of Cytochrome P450 3A4 (AID 885). Also: nearly all actives have a fitted effect of over 65% in size. As to conditions: recombinant CYP3A4, Luciferin-PPXE luminescence, 60 min; series mostly up to 57.1 µM. In a few lines:
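Human CYP3A4 (20 nM) with Luciferin-PPXE at 25 uM (its KM) in 200 mM KPO4; 10 min compound preincubation, then NADPH regeneration and 60 min reaction at RT. Luciferin read by luminescence; normalized to 57 uM ketoconazole full inhibition.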

The target in test [18] is Cytochrome P450 2D6 (Homo sapiens) (UniProt P10635). Briefly: qHTS Assay for Inhibitors and Substrates of Cytochrome P450 2D6 (AID 891). Also: potency is read from the fitted curve at half-maximal effect; nearly all actives have a fitted effect of over 60% in size. As to conditions: recombinant CYP2D6, luciferin-ME EGE luminescence; series mostly up to 57.1 µM. The essentials: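 Human CYP2D6 (5 nM) with 30 uM Luciferin-ME EGE (at Km) in 100 mM KPO4, compound preincubated 10 min, then NADPH regeneration system for 60 min at room temperature. Luciferin read by luminescence; normalized to 1.43 uM quinidine.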

Test [19] has as its target Cytochrome P450 2C19 (Homo sapiens) (UniProt P33261). Put plainly: qHTS Assay for Inhibitors and Substrates of Cytochrome P450 2C19 (AID 899). Also: potency is read from the fitted curve at half-maximal effect; nearly all actives have a fitted effect of over 60% in size. As to conditions: recombinant CYP2C19, luciferin-H EGE luminescence; series mostly up to 57.1 µM. In a few lines: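 Human CYP2C19 (5nM) with Luciferin-H EGE at 10uM (its KM) in 50mM KPO4 was preincubated with compound for 10 min at 37C. NADPH regeneration started a 60 min 37C reaction. Luciferin was read by luminescence, normalized to 57uM ketoconazole.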

Test [20] concerns the target Rap guanine nucleotide exchange factor 3 (Homo sapiens) (UniProt O95398). Put plainly: Confirmatory qHTS for agonist of cAMP-regulated guanine nucleotide exchange factor 3 (EPAC1) (AID 1645881).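 Also: EPAC1 catalysed release of BODIPY-GDP from Rap1B seen as fluorescence loss; 100% = effect of cAMP agonist control; nearly all actives have a fitted effect of over 75% in size.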 Conditions: EPAC1 Rap1B BODIPY-GDP exchange fluorescence; series mostly up to 154 µM.

Sequence of Glucocorticoid receptor (Homo sapiens) (P04150 whole entry, looked up, the tested form may be a part): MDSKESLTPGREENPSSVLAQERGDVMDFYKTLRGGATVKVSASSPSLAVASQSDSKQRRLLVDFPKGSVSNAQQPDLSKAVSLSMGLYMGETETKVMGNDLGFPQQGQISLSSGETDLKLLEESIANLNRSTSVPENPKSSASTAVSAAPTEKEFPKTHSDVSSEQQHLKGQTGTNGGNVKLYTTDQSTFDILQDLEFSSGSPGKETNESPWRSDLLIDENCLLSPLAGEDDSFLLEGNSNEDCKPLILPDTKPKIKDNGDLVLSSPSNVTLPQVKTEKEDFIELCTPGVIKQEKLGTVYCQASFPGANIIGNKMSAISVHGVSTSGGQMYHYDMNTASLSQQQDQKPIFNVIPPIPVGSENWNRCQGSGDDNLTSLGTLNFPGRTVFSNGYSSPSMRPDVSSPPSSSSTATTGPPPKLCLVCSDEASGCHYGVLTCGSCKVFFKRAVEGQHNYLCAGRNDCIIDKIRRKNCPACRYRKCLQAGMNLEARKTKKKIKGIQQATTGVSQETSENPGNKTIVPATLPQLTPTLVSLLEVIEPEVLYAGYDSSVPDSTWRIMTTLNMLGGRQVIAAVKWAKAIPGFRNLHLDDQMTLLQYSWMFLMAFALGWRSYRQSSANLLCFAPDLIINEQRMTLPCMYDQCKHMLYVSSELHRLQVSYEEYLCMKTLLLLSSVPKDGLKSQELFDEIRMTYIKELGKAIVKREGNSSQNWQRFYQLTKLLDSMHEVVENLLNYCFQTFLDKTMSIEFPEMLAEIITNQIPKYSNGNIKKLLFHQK
Sequence of Cytochrome P450 3A4 (Homo sapiens) (P08684 whole entry, looked up): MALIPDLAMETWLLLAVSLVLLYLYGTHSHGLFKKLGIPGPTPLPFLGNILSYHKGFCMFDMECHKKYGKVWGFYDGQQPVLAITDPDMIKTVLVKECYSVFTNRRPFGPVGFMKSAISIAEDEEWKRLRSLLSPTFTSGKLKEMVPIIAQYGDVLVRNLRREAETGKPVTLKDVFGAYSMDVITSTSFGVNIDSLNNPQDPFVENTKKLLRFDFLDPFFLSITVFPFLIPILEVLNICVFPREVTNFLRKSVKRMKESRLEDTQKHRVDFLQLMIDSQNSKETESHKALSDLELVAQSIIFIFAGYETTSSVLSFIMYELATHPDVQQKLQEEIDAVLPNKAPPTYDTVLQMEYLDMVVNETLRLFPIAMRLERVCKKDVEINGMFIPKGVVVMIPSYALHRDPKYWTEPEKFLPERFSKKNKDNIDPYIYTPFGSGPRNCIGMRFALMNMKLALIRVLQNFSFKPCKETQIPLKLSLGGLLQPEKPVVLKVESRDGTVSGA
Sequence of Cytochrome P450 2C9 (Homo sapiens) (P11712 whole entry, looked up): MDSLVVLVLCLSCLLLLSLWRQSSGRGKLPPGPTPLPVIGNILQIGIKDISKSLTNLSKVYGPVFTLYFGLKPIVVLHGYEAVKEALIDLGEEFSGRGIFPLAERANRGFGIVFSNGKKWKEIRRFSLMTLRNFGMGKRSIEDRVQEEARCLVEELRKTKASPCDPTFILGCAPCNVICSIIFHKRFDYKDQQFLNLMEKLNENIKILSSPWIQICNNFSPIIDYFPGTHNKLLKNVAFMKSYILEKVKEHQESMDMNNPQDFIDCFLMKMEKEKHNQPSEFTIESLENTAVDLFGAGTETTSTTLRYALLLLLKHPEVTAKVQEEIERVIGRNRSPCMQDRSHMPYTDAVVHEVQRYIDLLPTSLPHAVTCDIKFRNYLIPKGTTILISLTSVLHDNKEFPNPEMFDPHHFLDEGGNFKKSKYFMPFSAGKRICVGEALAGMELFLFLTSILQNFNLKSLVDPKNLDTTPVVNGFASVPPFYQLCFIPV
Sequence of Cytochrome P450 1A2 (Homo sapiens) (P05177 whole entry, looked up): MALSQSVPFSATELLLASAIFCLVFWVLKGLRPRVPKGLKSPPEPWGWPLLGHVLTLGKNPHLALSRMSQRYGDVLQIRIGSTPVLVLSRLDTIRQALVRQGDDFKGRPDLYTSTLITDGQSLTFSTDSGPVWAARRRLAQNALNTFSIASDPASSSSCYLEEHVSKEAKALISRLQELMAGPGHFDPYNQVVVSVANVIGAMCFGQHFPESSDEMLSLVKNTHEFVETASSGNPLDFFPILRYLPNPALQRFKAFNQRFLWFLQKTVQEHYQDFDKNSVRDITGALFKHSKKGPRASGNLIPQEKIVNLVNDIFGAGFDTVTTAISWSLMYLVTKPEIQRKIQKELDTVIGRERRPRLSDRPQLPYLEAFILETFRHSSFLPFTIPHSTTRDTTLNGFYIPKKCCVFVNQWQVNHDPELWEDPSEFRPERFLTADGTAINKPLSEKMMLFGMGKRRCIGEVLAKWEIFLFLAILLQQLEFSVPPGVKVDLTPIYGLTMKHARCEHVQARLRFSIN
Sequence of Lysosomal acid glucosylceramidase (Homo sapiens) (P04062 whole entry, looked up): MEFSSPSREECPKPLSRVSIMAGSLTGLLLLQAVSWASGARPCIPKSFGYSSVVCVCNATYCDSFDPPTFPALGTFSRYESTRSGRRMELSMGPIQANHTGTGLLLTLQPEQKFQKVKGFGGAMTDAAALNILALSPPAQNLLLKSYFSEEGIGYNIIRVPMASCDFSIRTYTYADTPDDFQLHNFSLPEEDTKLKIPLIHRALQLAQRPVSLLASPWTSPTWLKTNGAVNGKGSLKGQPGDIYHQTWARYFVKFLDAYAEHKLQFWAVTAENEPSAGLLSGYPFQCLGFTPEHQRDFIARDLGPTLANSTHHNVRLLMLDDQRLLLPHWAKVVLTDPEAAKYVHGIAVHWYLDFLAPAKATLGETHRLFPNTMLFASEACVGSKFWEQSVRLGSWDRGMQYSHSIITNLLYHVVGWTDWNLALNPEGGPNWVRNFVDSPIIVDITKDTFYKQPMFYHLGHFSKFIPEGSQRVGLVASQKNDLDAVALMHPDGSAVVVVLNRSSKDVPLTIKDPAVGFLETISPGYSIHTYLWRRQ
Sequence of Ubiquitin carboxyl-terminal hydrolase 1 (Homo sapiens) (O94782 whole entry, looked up): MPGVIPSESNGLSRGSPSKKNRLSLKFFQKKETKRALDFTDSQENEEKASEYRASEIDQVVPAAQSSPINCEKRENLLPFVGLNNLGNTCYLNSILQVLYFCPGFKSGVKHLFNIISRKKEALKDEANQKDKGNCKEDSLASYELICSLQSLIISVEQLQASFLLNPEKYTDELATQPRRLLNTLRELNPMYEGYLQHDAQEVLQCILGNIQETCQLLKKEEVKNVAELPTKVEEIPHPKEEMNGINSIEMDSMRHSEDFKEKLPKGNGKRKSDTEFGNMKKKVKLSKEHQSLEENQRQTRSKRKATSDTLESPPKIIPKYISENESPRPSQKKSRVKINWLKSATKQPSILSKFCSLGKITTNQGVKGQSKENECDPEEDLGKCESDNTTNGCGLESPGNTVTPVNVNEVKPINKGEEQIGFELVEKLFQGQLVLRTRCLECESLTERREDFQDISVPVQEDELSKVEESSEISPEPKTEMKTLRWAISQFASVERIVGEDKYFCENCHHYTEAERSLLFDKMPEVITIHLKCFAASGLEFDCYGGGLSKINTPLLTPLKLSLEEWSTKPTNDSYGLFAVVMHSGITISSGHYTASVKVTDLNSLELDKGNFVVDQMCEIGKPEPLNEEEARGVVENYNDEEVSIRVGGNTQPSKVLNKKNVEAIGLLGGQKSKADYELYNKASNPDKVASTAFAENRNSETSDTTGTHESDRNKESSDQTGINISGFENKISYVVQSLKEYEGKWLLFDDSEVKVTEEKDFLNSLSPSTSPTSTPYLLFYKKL
Sequence of 3',5'-cyclic-AMP phosphodiesterase 4B (Homo sapiens) (Q07343 whole entry, looked up): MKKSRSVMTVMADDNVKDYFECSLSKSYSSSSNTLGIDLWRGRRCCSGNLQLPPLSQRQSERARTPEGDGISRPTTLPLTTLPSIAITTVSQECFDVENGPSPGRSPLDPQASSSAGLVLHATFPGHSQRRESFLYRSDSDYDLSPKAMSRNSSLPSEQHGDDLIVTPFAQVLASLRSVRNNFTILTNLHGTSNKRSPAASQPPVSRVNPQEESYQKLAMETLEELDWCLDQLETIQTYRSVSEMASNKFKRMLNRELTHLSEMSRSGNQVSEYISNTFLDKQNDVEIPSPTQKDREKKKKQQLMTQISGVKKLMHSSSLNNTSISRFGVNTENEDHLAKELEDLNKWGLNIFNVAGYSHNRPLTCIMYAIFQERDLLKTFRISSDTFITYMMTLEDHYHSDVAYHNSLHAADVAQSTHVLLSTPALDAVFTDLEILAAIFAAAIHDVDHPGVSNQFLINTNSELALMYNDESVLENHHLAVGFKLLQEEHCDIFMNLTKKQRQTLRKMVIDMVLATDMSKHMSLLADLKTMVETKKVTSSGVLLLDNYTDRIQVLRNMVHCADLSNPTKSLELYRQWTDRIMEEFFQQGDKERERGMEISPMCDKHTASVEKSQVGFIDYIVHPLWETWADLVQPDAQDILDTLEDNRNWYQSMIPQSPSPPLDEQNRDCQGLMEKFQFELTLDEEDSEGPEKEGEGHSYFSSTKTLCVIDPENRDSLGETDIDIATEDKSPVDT

As to `O=c1c(-c2ccccc2)nc2cnc(Oc3cccc(Cl)c3)nc2n1C1CC1`, the Potency in [1] is above 11.4 µM; in test [3] it was 1.58 µM (active); in test [6], above 9.22 µM; in test [7] it was above 46 µM; in test [10], 0.251 µM (active). Also, the values for the activity change, negative = inhibition in test [2] and in test [4] were -15.1% and 10.9%, respectively. Further, the activity, negative = inhibition in test [5] is -5.81%. In addition, the Potency entry in test [8], in test [9], in test [11], in [12], in [13] and in [14] was “inactive” throughout. Moreover, the outcome in test [15] was inactive.

On to `COc1c(O)cc2oc3cc(O)c(CC=C(C)C)c(O)c3c(=O)c2c1CC=C(C)C`, for which the Potency in test [3] is 31.6 µM (active); in [7] it was above 20.6 µM; in test [10] it was 5.01 µM (active); in test [18], 31.6 µM (active); in test [19] it was 10 µM (active). Besides, the Potency entry in test [8], in test [9], in [16] and in test [17] was “inactive” in each case. The outcome in test [15] was inactive.

With `CCNc1ncc2nc(-c3ccccc3)c(=O)n(C)c2n1`, the Potency in test [1] was above 11.4 µM; in test [3], 0.398 µM (active); in [6] it was above 9.22 µM; in test [7], above 46 µM. Besides, the activity change, negative = inhibition is -13.4% in [2] and -7.59% in [4]. Also, in test [5], the activity, negative = inhibition is -9.07%. Further, the Potency result in test [8], in test [11], in test [12], in test [13] and in test [14] was “inactive” each time. Also, the outcome in [15] was inactive.

In the case of `COc1ccc(C(=O)N2CCC[C@@]3(CCN(Cc4cc(C(F)(F)F)cc(C(F)(F)F)c4)C3)C2)cc1`, the Potency in test [1] was above 11.4 µM; in [7], above 46 µM; in test [16] it was 3.16 µM (active). Moreover, the results for the activity change, negative = inhibition in test [2] and in test [4] were 16.8% and -5.26%, respectively. Moreover, the Potency entry in [3], in test [8], in [9], in test [17] and in [20] was “inactive” throughout. Moreover, the activity, negative = inhibition in test [5] is -1.38%. The outcome in [15] was inactive.

For `CNc1nc(-c2cccnc2)nc2ccccc12`, the Potency in test [1] is above 11.4 µM; in test [3] it was 0.1 µM (active); in [6] it was above 46 µM; in [7] it was above 46 µM; in [16], 6.31 µM (active); in [11], 4.47 µM (active). Further, the figures for the Potency in test [12] and in test [13] were 6.31 µM (active) and 3.98 µM (active), respectively. Further, the values for the activity change, negative = inhibition in [2], in test [4] and in test [10] were 14.7%, 2.11% and 82.3% [at 2.29 µM], respectively. In test [5], the activity, negative = inhibition is -3.74%. Besides, the Potency result in test [8], in test [9] and in [14] was “inactive” each time. In addition, in [15], the outcome was inactive.

Take `COc1cccc(-c2nc(NCc3ccc(OC)cc3OC)c3ccccc3n2)c1`: the activity change, negative = inhibition in test [2] is -5.61%; in test [4], -23.1%. Also, the activity, negative = inhibition in test [5] was -8.78%. Moreover, the Potency in test [6] and in [7] was above 46 µM each time. Also, the Potency entry in test [8], in test [11], in test [12], in [13] and in test [20] was “inactive” throughout. Besides, the result in test [15] was inactive.

`CCNc1ncc2nc(-c3cn(C)c4ccccc34)c(=O)n(Cc3cccs3)c2n1`: the Potency was above 11.4 µM in test [1], 6.31 µM (active) in [3], above 9.22 µM in test [6] and above 46 µM in [7]. For the same compound, the activity change, negative = inhibition was -13.1% in test [2] and 8.06% in test [4]. In test [5], the activity, negative = inhibition is 23.5%. Besides, the Potency entry in test [8], in [9], in test [11], in test [12], in test [13] and in [14] was “inactive” each time. Further, the result in test [15] was inactive.
